Results on 1 molecule are retold here after PubChem BioAssay AID1159580 (chemical genetic matrix, 2015).

Structures are written as SMILES. About 2,000 (36%) of roughly 5,500 compounds were called active. Not shown: some 18% with an inconclusive outcome. This is one part of the list. A number with no mark means an inactive call. Rule as the data show it: active = normalized growth mostly below about 0.91 (no sharp cut-off); inconclusive = no clear call, values can overlap the other calls; inactive = mostly above about 0.92. Where a SMILES comes first, the peptide text is derived from it. [ ]: non-standard residue; d: D form. Orn = NCCC[CH](N)C(=O)O

The experiment in a line: chemical genetic growth profiling, strain panel (AID 1159580).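 Also: tested at 20 µM; growth read once vehicle control cultures reached saturation at 30 °C; 1 = growth at the plate median or of vehicle wells; lower values mean less growth of the strain.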 The following applies: S. cerevisiae deletion strains, growth OD, locus YOL012C, strain htz1.

Consider `CC(C)CC1NC(=O)C(CCCN)NC(=O)C(C(C)C)NC(=O)C(Cc2ccc(O)cc2)NC(=O)C(CCC(=O)O)NC(=O)C(CC(=O)O)NC(=O)C(Cc2ccccc2)NC(=O)C(Cc2ccccc2)NC(=O)C2CCCN2C(=O)C(Cc2ccccc2)NC1=O` (stereo unspecified) (cyclo(DEYV[Orn]LFPFF); configuration not given here), for which the normalized growth was 0.202.
